Experiment [1] can be described thus: Nuclear factor erythroid 2-related factor 2/antioxidant responsive element (Nrf2/ARE) small molecule agonists: qHTS cell viability counter screen in human keratinocytes (AID 1919968; active means well fitted curve in the direction sought with a large enough effect in the repeat runs; an effect the other way counts as inactive or inconclusive; further: nearly all actives have a fitted effect of over 55% in size). The procedure, abridged:
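Stably transfected HaCaT (KeratinoSens), 1,500/well. Test agents in DMSO were applied for 23 h, 37 C/5% CO2. CellTiter-Fluor was incubated 1 h before the fluorescence read.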
(Quantitative high-throughput screening tests each substance at several concentrations.)

The nature of experiment [2]: Nuclear factor erythroid 2-related factor 2/antioxidant responsive element (Nrf2/ARE) small molecule agonists: luciferase reporter gene qHTS assay in human keratinocytes (AID 1919969). Further: nearly all actives have a fitted effect of over 35% in size. A general note: A reporter such as luciferase makes a cellular process visible.
For experiment [3], the target named is KiSS-1 receptor (Homo sapiens) (UniProt Q969F8). In words: Human kisspeptin (KISS1R) small molecule agonists, calcium flux assay in KISS1R-HEK293 cells (AID 1920064; active means well fitted curve in the direction sought with a large enough effect in the repeat runs; an effect the other way counts as inactive or inconclusive). Summed up:
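After overnight (18 h) culture at 37 C/5% CO2, human KISS1R-HEK293 cells received calcium dye for 1 h, then test compound; emission at 540 nm (excitation 480 nm) was tracked for 3 min.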
A general note: Calcium assays in cells follow changes in intracellular calcium, usually with a dye or a luminescent sensor.

Experiment [4] can be described thus: G protein-coupled receptor (GPCR) small molecule agonists, calcium flux assay: HEK293 wild type cell line counter screen (AID 1920065). Summed up:
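Following 18 h incubation at 37 C/5% CO2, plates got calcium dye for 1 h; compounds, ATP or DMSO were then pinned in and fluorescence followed kinetically (480/540 nm).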

Experiment [5] in a line: p53 small molecule agonists, cell-based qHTS assay with human liver microsomes (AID 1963577).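 Further: p53 response element beta-lactamase reporter cells with liver microsomes plus NADPH.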 The procedure, abridged:
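HLM-supplemented p53RE-bla reporter assay: 16 h compound exposure at 37 C, microsomes and NADPH each 0.5 mg/mL final, read by fluorescence intensity.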

Experiment [6] can be described thus: p53 small molecule agonists, cell-based qHTS assay with rat liver microsomes (AID 1963578). Summed up: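 Quantitative HTS of the Tox21 10K library: p53RE-bla cells, rat liver microsomes plus NADPH at 0.5 mg/mL final each, 16 h at 37 C, beta-lactamase fluorescence detection.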
Experiment [7] is described as follows: p53 small molecule agonists, cell-based qHTS assay with human liver microsomes: qHTS cell viability counter screen (AID 1963579). Further: nearly all actives have a fitted effect of over 45% in size. The procedure, abridged: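 Viability of p53RE-bla cells is measured as CellTiter-Glo luminescence following a 16 h, 37 C incubation with compound, liver microsomes from human donors and NADPH.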
A short description of experiment [8]: p53 small molecule agonists, cell-based qHTS assay with rat liver microsomes: qHTS cell viability counter screen (AID 1963580). Further: nearly all actives have a fitted effect of over 45% in size. The procedure, abridged: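 Cytotoxicity counter screen: intracellular ATP read by CellTiter-Glo luminescence in the p53 reporter wells. HCT-116 p53RE-bla cells were treated for 16 h at 37 C alongside rat liver microsomes and NADPH, each 0.5 mg/mL final.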

A short description of experiment [9]: p53 small molecule agonists, cell-based qHTS assay: qHTS cell viability counter screen (AID 1963581). Further: nearly all actives have a fitted effect of over 45% in size. Summed up: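 qHTS counter screen: 16 h compound exposure at 37 C of p53RE-bla HCT-116 cells (4,000 per well, seeded 5 h prior), cell viability by ATP luminescence.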
A short description of experiment [10]: p53 small molecule agonists, cell-based qHTS assay (AID 1963582; active means well fitted activation curve with a large enough effect in the signal ratio in the repeat runs, not every such curve was filed as active; the % refers to the signal ratio). The procedure, abridged:
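Measured: fluorescence from cleaved LiveBLAzer substrate. System: p53RE-bla cells, 16 h compound treatment at 37 C, 2 h substrate step at room temperature.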

Experiment [11] concerns the target 5-hydroxytryptamine receptor 2A (Homo sapiens) (UniProt P28223). In words: 5-hydroxytryptamine receptor 2A (HTR2A) small molecule agonists, cell-based qHTS assay (AID 1963587). Further: nearly all actives have a fitted effect of over 30% in size. Summed up: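 Kinetic calcium-flux fluorescence (2 min, 1 sec intervals) after compound addition in agonist mode. HTR2A-CHO cells were cultured 18 h, then dye-loaded 1 h at 37 C.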
The target of experiment [12] is Muscarinic acetylcholine receptor M1 (Homo sapiens) (UniProt P11229). In words: Cholinergic receptor muscarinic 1 (CHRM1) small molecule antagonists, cell-based qHTS assay (AID 1963588). Further: nearly all actives have a fitted effect of over 40% in size. Summed up:
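Compounds were tested at 15 concentrations in three independent runs. Dye-loaded CHRM1-CHO cells were exposed 5 min at room temperature before stimulation by acetylcholine added at 50nM. Intracellular calcium was read kinetically on FDSS for 3 min.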

For experiment [13] the target is unchanged. In words: Cholinergic receptor muscarinic 1 (CHRM1) small molecule agonists, cell-based qHTS assay (AID 1963589). Further: nearly all actives have a fitted effect of over 35% in size. The procedure, abridged:
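Kinetic fluorescence (1 s intervals) of calcium-sensitive dye in human M1 CHO cells after compound addition; cells pre-incubated 18 h at 37 C/5% CO2 and dye-loaded 1 h.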

Experiment [14] is described as follows: cAMP Responsive Elements (CRE) small molecule agonists, cell-based qHTS assay (AID 1963590). Summed up:
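Test agents in DMSO were incubated 3 h at 37 C/5% CO2 with CRE-bla HEK 293T cells seeded 18 h earlier; LiveBLAzer B/G FRET substrate was added and read after 2 h at room temperature.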

The nature of experiment [15]: cAMP Responsive Elements (CRE) small molecule antagonists, cell-based qHTS assay (AID 1963591; active means well fitted inhibition curve with a large enough effect in the signal ratio in the repeat runs, not every such curve was filed as active; the % refers to the signal ratio). Summed up:
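Reporter line CRE-bla HEK 293T in dialyzed-FBS DMEM; cells preincubated 18 h, treated 3 h with compound plus NKH477 (0.25 uM final); LiveBLAzer FRET, 2 h RT.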

In experiment [16] the target is D(2) dopamine receptor (Homo sapiens) (UniProt P14416). The experiment is described as follows: Dopamine D2 receptor (DRD2) small molecule agonists, cell-based qHTS assay (AID 1963594). Further: nearly all actives have a fitted effect of over 35% in size. Summed up: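 cAMP accumulation in DRD2-HEK293 cells measured by HTRF after 1 h detection; compounds added 10 min before NKH477 (200nM […]) forskolin-analogue stimulation, 30 min at room temperature, with Ro20-1724 present at 0.1 mM final.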

Experiment [17] has the same target. The experiment is described as follows: Dopamine D2 receptor (DRD2) small molecule antagonists, cell-based qHTS assay (AID 1963595; active means well fitted inhibition curve with a large enough effect in the signal ratio in the repeat runs, with a control signal flat; the % refers to the signal ratio; further: potency means the concentration at half of the fitted maximal effect). The procedure, abridged:
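Human DRD2 antagonist qHTS measuring cAMP by HTRF. The cells are exposed to compound for 10 min, then to NKH477 (200 nM) and quinpirole (12 nM) for 30 min at RT, with Ro20-1724 (0.1 mM) present throughout.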

The target of experiment [18] is Beta-2 adrenergic receptor (Homo sapiens) (UniProt P07550). In words: Adrenergic beta2 receptor (ADRB2) small molecule antagonists, cell-based qHTS assay (AID 1963592). Further: series mostly up to about 92 µM; nearly all actives have a fitted effect of over 50% in size. Summed up:
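Assay format: CHO-ADRB2 cells, 18-20hr seeding at 37C/5% CO2, then compound plus 1nM isoproterenol agonist mix for 0.5hr RT. Homogeneous time-resolved fluorescence cAMP detection after 1hr, expressed as 665/615 nm ratio.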

Experiment [19] addresses 5-hydroxytryptamine receptor 2A (Homo sapiens) (UniProt P28223). In words: 5-hydroxytryptamine receptor 2A (HTR2A) small molecule antagonists, cell-based qHTS assay (AID 1963586). Further: nearly all actives have a fitted effect of over 45% in size. The procedure, abridged: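 CHO cells stably expressing human HTR2A were plated for 18 h at 37 C, then loaded with calcium dye for 1 h. Compounds were preincubated 5 min at room temperature before DOI (4 nM solution) was added. Kinetic fluorescence was read for 3 min.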

Unmarked numbers belong to inactive results. Inconclusive results are not listed. Calls of active or inactive are those of the source. Unless noted, the call rests on the fitted dose curve.

Sequence of KiSS-1 receptor (Homo sapiens) (Q969F8 whole entry, looked up): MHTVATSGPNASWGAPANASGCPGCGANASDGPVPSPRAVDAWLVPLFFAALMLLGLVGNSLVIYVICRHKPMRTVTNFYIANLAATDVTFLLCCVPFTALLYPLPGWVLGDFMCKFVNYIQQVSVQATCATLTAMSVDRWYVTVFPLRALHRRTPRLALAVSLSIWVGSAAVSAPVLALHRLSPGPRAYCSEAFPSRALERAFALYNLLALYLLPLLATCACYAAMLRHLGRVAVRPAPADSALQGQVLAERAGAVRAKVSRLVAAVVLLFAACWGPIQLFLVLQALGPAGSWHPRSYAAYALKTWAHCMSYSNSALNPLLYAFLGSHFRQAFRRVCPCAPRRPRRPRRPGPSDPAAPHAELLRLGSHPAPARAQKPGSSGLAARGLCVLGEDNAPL
Sequence of D(2) dopamine receptor (Homo sapiens) (P14416 whole entry, looked up): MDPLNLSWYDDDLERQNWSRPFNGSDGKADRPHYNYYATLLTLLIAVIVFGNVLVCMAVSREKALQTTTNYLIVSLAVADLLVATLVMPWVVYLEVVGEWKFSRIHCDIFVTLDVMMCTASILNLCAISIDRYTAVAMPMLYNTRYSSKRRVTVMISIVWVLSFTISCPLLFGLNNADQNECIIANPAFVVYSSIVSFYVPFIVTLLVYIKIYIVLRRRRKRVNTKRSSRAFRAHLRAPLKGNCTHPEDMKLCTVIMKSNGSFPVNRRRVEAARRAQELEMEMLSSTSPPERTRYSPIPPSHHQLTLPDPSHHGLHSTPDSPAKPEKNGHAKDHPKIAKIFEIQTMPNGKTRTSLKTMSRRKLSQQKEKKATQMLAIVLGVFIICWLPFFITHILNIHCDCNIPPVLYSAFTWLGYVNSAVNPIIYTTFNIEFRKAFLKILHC
Sequence of Muscarinic acetylcholine receptor M1 (Homo sapiens) (P11229 whole entry, looked up): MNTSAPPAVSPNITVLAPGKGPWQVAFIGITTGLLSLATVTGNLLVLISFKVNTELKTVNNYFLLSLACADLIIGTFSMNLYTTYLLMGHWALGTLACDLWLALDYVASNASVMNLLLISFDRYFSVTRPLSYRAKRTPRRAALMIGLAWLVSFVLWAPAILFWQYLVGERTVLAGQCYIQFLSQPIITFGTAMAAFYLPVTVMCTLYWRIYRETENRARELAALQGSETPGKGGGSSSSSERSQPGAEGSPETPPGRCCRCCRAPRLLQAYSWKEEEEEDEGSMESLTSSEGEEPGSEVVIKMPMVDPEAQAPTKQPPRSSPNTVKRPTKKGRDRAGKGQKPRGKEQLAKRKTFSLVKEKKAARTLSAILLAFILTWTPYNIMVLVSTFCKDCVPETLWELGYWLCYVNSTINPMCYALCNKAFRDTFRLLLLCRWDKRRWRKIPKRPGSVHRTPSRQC
Sequence of 5-hydroxytryptamine receptor 2A (Homo sapiens) (P28223 whole entry, looked up): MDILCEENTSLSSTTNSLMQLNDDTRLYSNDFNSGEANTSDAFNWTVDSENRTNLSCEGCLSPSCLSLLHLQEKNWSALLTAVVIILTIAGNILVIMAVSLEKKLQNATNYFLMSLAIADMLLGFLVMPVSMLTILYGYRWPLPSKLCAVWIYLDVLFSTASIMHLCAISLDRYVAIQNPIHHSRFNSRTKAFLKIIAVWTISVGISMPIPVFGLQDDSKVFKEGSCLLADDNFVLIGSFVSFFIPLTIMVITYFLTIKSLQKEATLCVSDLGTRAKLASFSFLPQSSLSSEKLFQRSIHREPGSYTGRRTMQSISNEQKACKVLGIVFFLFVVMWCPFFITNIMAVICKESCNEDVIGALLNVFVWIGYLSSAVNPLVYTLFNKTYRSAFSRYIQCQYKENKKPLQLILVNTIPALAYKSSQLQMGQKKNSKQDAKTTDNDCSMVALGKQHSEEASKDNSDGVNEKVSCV
Sequence of Beta-2 adrenergic receptor (Homo sapiens) (P07550 whole entry, looked up): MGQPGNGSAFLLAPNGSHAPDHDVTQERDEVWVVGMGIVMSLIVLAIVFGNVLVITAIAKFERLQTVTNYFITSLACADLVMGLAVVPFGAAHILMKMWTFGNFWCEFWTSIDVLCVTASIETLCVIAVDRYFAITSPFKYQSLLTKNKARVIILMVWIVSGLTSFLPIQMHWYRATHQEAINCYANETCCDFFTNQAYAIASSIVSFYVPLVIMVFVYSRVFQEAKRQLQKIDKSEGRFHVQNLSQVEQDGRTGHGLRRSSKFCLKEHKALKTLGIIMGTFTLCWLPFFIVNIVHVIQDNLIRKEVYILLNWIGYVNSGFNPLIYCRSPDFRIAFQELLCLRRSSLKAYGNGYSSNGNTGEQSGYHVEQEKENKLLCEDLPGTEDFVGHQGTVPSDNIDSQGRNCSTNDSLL

On to `FC(F)(F)c1ccc(Cl)cc1Cl`, for which the Potency result in experiment [1], in experiment [2], in experiment [5], in experiment [6], in experiment [7] and in [8] was “inactive” throughout. Besides, the Potency result in experiment [9], in [10], in experiment [11], in experiment [12], in experiment [13] and in experiment [14] was “inactive” in each case. For the same compound, the Potency entry in experiment [15], in experiment [16] and in experiment [17] was “inactive” each time. Further, the outcome in experiment [3] and in experiment [4] was inactive.

With `CC1=CC(=O)CC(C)(C)C1=O`, the Potency result in experiment [1], in experiment [2], in [5], in experiment [6], in experiment [7] and in experiment [8] was “inactive” each time. For the same compound, the Potency entry in experiment [9], in experiment [10], in experiment [14], in experiment [15], in [18] and in experiment [16] was “inactive” throughout. For the same compound, the Potency entry in experiment [17] is “inactive”. Also, the result in experiment [3] and in [4] was inactive.

Take `O=S1(=O)c2cccc3cccc(c23)N1CCCN1CCN(c2ccc(F)cc2)CC1`: the Potency entry in [1], in experiment [2], in experiment [5], in experiment [6], in experiment [7] and in experiment [8] was “inactive” each time. Further, the Potency result in experiment [9], in experiment [10], in experiment [19], in experiment [11], in [13] and in experiment [14] was “inactive” each time. In experiment [17], the Potency result was “inactive”. The outcome in experiment [3] and in experiment [4] was inactive.

In the case of `CC[N+](CC)(CCNC(=O)C(=O)NCC[N+](CC)(CC)Cc1ccccc1Cl)Cc1ccccc1Cl`, the Potency result in [1], in experiment [2], in experiment [5], in [6], in [7] and in [8] was “inactive” in each case. The Potency result in experiment [9], in experiment [10], in experiment [19], in experiment [11], in experiment [13] and in [14] was “inactive” in each case. For the same compound, the Potency entry in experiment [18], in [16] and in experiment [17] was “inactive” throughout. In addition, the result in [3] and in [4] was inactive.

`CC(C)(C)c1cc(C=O)cc(C(C)(C)C)c1O`: the Potency result in experiment [1], in experiment [2], in [5], in experiment [6], in [7] and in experiment [8] was “inactive” in each case. In addition, the Potency result in [9], in experiment [10], in [19], in [11], in experiment [13] and in [14] was “inactive” in each case. Moreover, the Potency result in experiment [15], in experiment [18], in [16] and in [17] was “inactive” throughout. The result in [3] and in experiment [4] was inactive.

For the compound `O=C1[C@H]2CCCC[C@H]2C(=O)N1CCCCN1CCN(c2nsc3ccccc23)CC1`, the Potency entry in [1], in [2], in experiment [5], in [6], in experiment [7] and in experiment [8] was “inactive” throughout. For the same compound, the Potency entry in [9], in experiment [10], in experiment [11], in [13] and in experiment [16] was “inactive” in each case. The outcome in experiment [3] and in [4] was inactive. Besides, in experiment [17], the Potency is 2.7 nM (active).

As for `CC(=O)Nc1ccc(C)c(Cl)c1`, the Potency result in [1], in experiment [2], in experiment [5], in [6], in experiment [7] and in experiment [8] was “inactive” each time. The Potency entry in experiment [9], in [10], in experiment [11], in experiment [12], in experiment [13] and in experiment [14] was “inactive” each time. Besides, the Potency result in [15], in [18], in experiment [16] and in experiment [17] was “inactive” in each case. The result in [3] and in [4] was inactive.

Values taken from PubChem BioAssay (Tox21).
